In PubChem BioAssay (Tox21):
Results filed as inconclusive are left out. Activity calls are given as the source filed them. The call rests on the fitted dose curve; in most records, active means well fitted cell-killing curve with a large enough effect in the repeat runs; inconclusive means weak or mixed curves, or effect the other way; inactive means no such curve, though single readings can be large or run the other way.

Test: qHTS assay for small molecule activators of the heat shock response signaling pathway - cell viability counter screen (AID 743209); further: nearly all actives have a fitted effect of over 50% in size
Details: HSE-bla HeLa viability, CellTiter-Glo luminescence, 5 h; series mostly up to 62.6 µM; activity change, negative = cytotoxicity: at the top concentration
Excerpt: U.S. Tox21 Program National Center for Advancing Translational Sciences [NCATS] NIH Chemical Genomics Center [NCGC] U.S. Environmental Protection Agency [EPA] National Institutes of Environmental Health Sciences [NIEHS] National Toxicology Program [NTP] U.S. Food and Drug Administration [FDA] Tox21 Assay Overview: Various chemicals, environmental and physiological stress conditions may lead to the activation of heat shock response/ unfolded protein response (HSR/UPR). There are three heat shock transcription factors (HSFs) (HSF-1, -2, and -4) mediating transcriptional regulation of the human HSR. To identify the compounds that activate HSR signaling, HSE-bla HeLa cell line (Invitrogen, Carlsbad, CA, USA) containing a beta-lactamase reporter gene under the control of the heat shock response elements was used to screen Tox21 10K compound library. The cytotoxicity of the Tox21 compound library against the HSE-bla HeLa cell line was tested in parallel by measuring the cell viability using CellTiter-Glo assay (Promega, Madison, WI) in the same wells.
Tox21 Assay Protocol Summary: The CellSensor HSE-bla HeLa cells (Invitrogen, Carlsbad, CA, USA) were dispensed at 1500 cells/6uL/well into 1536-well black wall/clear bottom plates using a Multidrop combi (Thermo Fisher Scientific, Waltham, MA) dispenser. After the assay plates were incubated at 37 C and 5% CO2 overnight, 23 nL of compounds dissolved in DMSO, positive controls or DMSO only was transferred to the assay plate by a Pintool station (Kalypsys, San Diego, CA). The plates were incubated at 37 C for 5 h. After 1 uL of LiveBLAzerTM B/G FRET substrate was added using a Flying Reagent Dispenser (FRD, Beckman Coulter, Indianapolis, IN, USA), the plates were incubated at room temperature for 2.5 h, and fluorescence intensity was measured by an Envision plate reader (PerkinElmer, Shelton, CT). For cell viability readout that measures cytotoxicity, 3 ul/well of CellTiter-Glo reagent was added into the assay plates using a FRD. After 30 min incubation at room temperature, the luminescence intensity in the plates was measured using a ViewLux (PerkinElmer) plate reader.
On the % scale 0 is the no-effect control and ±100 the full control effect.

Row | SMILES | activity change, negative = cytotoxicity
1 | Cc1nc([N+](=O)[O-])cn1-c1ccc([N+](=O)[O-])cc1 | -12.1% (inactive)
2 | COCCOCCOCCOC | 0.237% (inactive)
3 | CN(C)CCOCCN(C)CCO | -0.909% (inactive)
4 | Nc1cc(Cl)cc(S(=O)(=O)O)c1O | -1.56% [at 81.1 µM] (inactive)
5 | CCCCCCCCCCCCC | -5.49% (inactive)
6 | C=C[C@@H](C)CCC=C(C)C | 5.07% (inactive)
7 | C=C(C)C(=O)OCCCCCCOC(=O)C(=C)C | -3.17% (inactive)
8 | N#CCCOCCOCCC#N | 3.18% (inactive)
9 | Cc1cc(O)c2c(c1)C(=O)c1cccc(O)c1C2=O | -9.46% (inactive)
10 | CC(=O)Nc1ncc([N+](=O)[O-])s1 | -2.21% (inactive)
11 | CCCCC(C)C(=O)O (stereo not given) | -1.59% (inactive)
12 | CCCCCC1CCCC(=O)O1 (stereo not given) | -5.6% (inactive)
13 | CCC(O)C(C)(C)C (stereo not given) | 14.7% [at 81.1 µM] (inactive)
14 | O=P(O)(O)OCC(O)CO (stereo not given) | -26.1% (inactive)
15 | CCC(C)(C)C1CCC(=O)CC1 | -1.23% (inactive)
16 | CCNC(=O)NCCCOc1cccc(CN2CCCCC2)c1 | -1.96% (inactive)
17 | CCCCC(CC)COC(=O)c1ccccc1 (stereo not given) | 6.09% (inactive)
18 | CCCCCC1Nc2cc(C(F)(F)F)c(S(N)(=O)=O)cc2S(=O)(=O)N1 (stereo not given) | 5.91% (inactive)
19 | O=C(O)/C=C/c1ccccc1 | 9.14% (inactive)
20 | CCCCC(CC)CNC(=O)CC(C)OC(=O)CCC(=O)O (stereo not given) | -15.2% (inactive)

Row | SMILES | activity change, negative = cytotoxicity
21 | Cc1ccccc1OCC1CO1 (stereo not given) | 19.9% [at 81.1 µM] (inactive)
22 | CCS(=O)(=O)CCn1c([N+](=O)[O-])cnc1C | 0.648% (inactive)
23 | O=S(=O)(O)c1cc(O)ccc1O | 7.13% (inactive)
24 | CCC(C)(CCC(C)C)C(=O)[O-].CCC(C)(CCC(C)C)C(=O)[O-].[Zn+2] (stereo not given) | 0.21% (inactive)
25 | COc1cccc2sc(N)nc12 | 11.2% [at 81.1 µM] (inactive)
26 | CCOC(=O)CCc1ccccc1 | 1.57% (inactive)
27 | Nc1ccc(/C=C/c2ccc(N)cc2S(=O)(=O)O)c(S(=O)(=O)O)c1 | 6.28% [at 0.55 µM] (inactive)
28 | O=c1cc(O)c(Cl)c[nH]1 | 20% (inactive)
29 | CCc1nccnc1C | -0.199% (inactive)
30 | C=CCOC(=O)c1ccc(C(=O)OCC=C)c(C(=O)OCC=C)c1 | -1.01% (inactive)
31 | CCC(CO)CO | 6.11% (inactive)
32 | O=c1[nH]c(=O)c2ccccc2o1 | -1.71% (inactive)
33 | CC(C)C(=O)c1ccccc1 | 2.23% (inactive)
34 | CCCCCCCCCCCCCCCCCCN(C)C | 3.82% (inactive)
35 | CC(=O)N(CC(O)CO)c1c(I)c(C(=O)NCC(O)CO)c(I)c(C(=O)NCC(O)CO)c1I (stereo not given) | 15.8% (inactive)
36 | NC(Cc1c[nH]c2ccccc12)C(=O)O (stereo not given) | -3.81% (inactive)
37 | CC(C)(C)c1ccc(C=O)cc1 | -8.31% (inactive)
38 | CCCCOC(=O)C(C)OC(=O)CCC (stereo not given) | -0.362% (inactive)
39 | CCCCC[Si](OCC)(OCC)OCC | -3.15% (inactive)
40 | COC(/C=C(\C)CCC=C(C)C)OC | 2.89% (inactive)
